“And” between values parts separate entries of the source, which are not always exact repeats. Equal values may be shown once. Results filed as inconclusive are left out. Some structures have more than one record in an assay (separate samples or runs), and their calls can disagree. The source made the active and inactive calls.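 The calls were made as follows, unless noted: active = compounds whose cell count with miR-34 switched on is under 0.7 times the count with it off; inactive = the rest.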

The term viability denotes a read-out of living cells in per cent, often relative to untreated cells. By EC50 is commonly meant the concentration that produces a half-maximal response. Broadly, the inhibition is the share of the control response that was lost under treatment.

Experiment [1] in a line: P. berghei load reduction in hepatocytes – cell-based, HepG2, luciferase luminescence, HepG2 viability, primary screen (AID 624349; in the data active = parasite load remaining mostly below about 12%, no sharp cut-off; inactive = mostly above about 10%;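 also: 100% = mean of DMSO negative control wells on the same plate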). As to conditions: P. berghei liver stage in HepG2, luciferase luminescence, concentration not given here; parasite load remaining: stronger effect = lower value; viability: measured here: HepG2 viability without parasites.
A short description of experiment [2]: viability loss with induced miR-34 in A549 – imaging, A549 dox-inducible miR-34, nuclei and caspase counts, primary screen (AID 1347080). As to conditions: A549 miR-34 inducible, Hoechst nuclei count, 48 h.
A short description of experiment [3]: MELAS cybrid and Rieske KO viability enhancers – cell-based, MELAS cybrids, Rieske KO mouse fibroblasts, CellTiter-Glo, primary screen (AID 1508586;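 active = mean z-score across replicates of 1.96 or higher in either the MELAS or the Rieske mutant cell line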;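 also: z relative to plate mean and SD of compound and empty wells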). The settings on record: low glucose.
Experiment [4] in a line: galactose survival enhancers in mitochondrial complex I cybrids – cell-based, galactose medium, ATP luminescence, primary screen (AID 1645843;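 active = z-score of at least 1.8 in each of two replicates, scored against plate mean and spread of sample wells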;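 also: positive z means more ATP and so rescue of galactose-driven cybrid death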). As to conditions: complex I mutant cybrid cells, 72 h, stronger effect = higher value.
Experiment [5] in a line: compounds altering viability of human ES cells (AID 493140; call rule not given here;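 also: cells exposed to compounds for four days before counting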). The settings on record: human embryonic stem cell survival screen; stronger effect = higher value.
Experiment [6] is described as follows: blockers of MitoPT in mitochondria (AID 1580; call rule not given here). As to conditions: isolated mitochondria, permeability transition inhibition.
The nature of experiment [7]: blockers of polyQ-driven CASP3 activation – cell-based (AID 1583). As to conditions: polyglutamine-induced caspase-3 activation, cell assay; stronger effect = higher value;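 tested at 10 µM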.
Experiment [8] is described as follows: yeast 75Q aggregation reduction – 75Q-TubU reporter (AID 1593). As to conditions: Yeast 75Q polyglutamine aggregation reporter.
Experiment [9] can be described thus: blockers of cytochrome c efflux from mitochondria – biochemical, purified mitochondria (AID 1603).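 Also: mouse liver mitochondria challenged with calcium chloride; signal normalized to the plate average as 100%.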 The settings on record: stronger effect = lower value.
Experiment [10] is described as follows: polyglutamine aggregate formation blockers (AID 1604). The settings on record: polyglutamine-induced protein aggregation inhibition assay; stronger effect = higher value; tested at 2.5 µM.
Experiment [11] in a line: rescue of PC12 cells from polyQ htt toxicity – LDH release (AID 1610). The settings on record: PC12 mutant huntingtin toxicity, final LDH at 4 uM, stronger effect = lower value. (LDH leaks from cells whose membrane has failed.)
Experiment [12] can be described thus: glutamate transport activators, MN-1 cells, MN-1 cell line (AID 1612).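 Also: tested at 1 µM final; 0% = mean of DMSO vehicle wells on each plate; positive means more glutamate uptake than control and negative means less.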 As to conditions: MN-1 motor neuron cells, stronger effect = higher value.
A short description of experiment [13]: 75Q-TubH aggregate inhibition, S. cerevisiae, yeast (AID 1616). As to conditions: S. cerevisiae 75Q-TubH polyglutamine aggregation suppression; stronger effect = higher value.
Setting [14] is: stronger effect = lower value, cell number ratio, induced over uninduced.
Where [15] appears, read: measured here: relative caspase fold change +Dox/-Dox.
Where [16] appears, read: measured here: total cells with miR-34 induction, stronger effect = lower value.
Where [17] appears, read: measured here: total cells without miR-34 induction.
[18] abbreviates: MELAS cybrid survival, CellTiter-Glo 48 h, stronger effect = higher value.
Setting [19] is: Rieske KO mouse fibroblast survival, CellTiter-Glo 72 h.

Consider `CCC1=C[C@@H]2CN3CCc4c([nH]c5ccccc45)[C@@](C(=O)OC)(C2)[C@@H]13`, for which the parasite load remaining in experiment [1] is 9.8% (inactive). Besides, the viability in experiment [1] is 47.4%. Also, the fold change is 0.949 (inactive) and 0.823 (inactive) in experiment [2] (setting [14]); 1.22 and 0.88 in [2] (setting [15]). The cell count in experiment [2] (setting [16]) is 8480 and 6230; in experiment [2] (setting [17]) it was 8930 and 7580. Besides, the z-score in experiment [3] (setting [18]) is -0.196 (inactive) and 0.501 (inactive); in experiment [3] (setting [19]), -0.315 and -0.157.
`Nc1cc2c(ncn2CCOCP(=O)(O)O)c(=O)[nH]1`: the values for the fold change in [2] (stronger effect = lower value) and in experiment [2] (setting [15]) were 1.06 (inactive) and 1.02, respectively. Moreover, the figures for the cell count in experiment [2] (setting [16]) and in [2] (setting [17]) were 3380 and 3200, respectively. Also, the z-score in [4] was -0.655 (inactive).
Turning to `CCCCCC[C@H]1C(=O)O[C@H](C)C(NC(=O)c2cccc(NC=O)c2O)C(=O)O[C@@H](C)[C@@H]1OC(=O)CC(C)C` (some centres not stated), the survival in experiment [5] was 38.8 (inactive). The parasite load remaining in experiment [1] is 0.52% (inactive) and 0.28% (active). Also, the viability in experiment [1] is 30.3% and 71%. Moreover, the fold change in experiment [2] (stronger effect = lower value) was 1.21 (inactive); in experiment [2] (setting [15]), 0.771. Further, the cell count in experiment [2] (setting [16]) was determined as 3300; in [2] (setting [17]), 2720. Further, the z-score is 0.402 (inactive) in [3] (setting [18]) and 0.0989 in experiment [3] (setting [19]).
In the case of `CCOC(=O)c1cncn1[C@@H](C)c1ccccc1`, the parasite load remaining in experiment [1] was 94.8% (inactive). In addition, the viability in experiment [1] was 128%. The results for the fold change in experiment [2] (stronger effect = lower value) and in experiment [2] (setting [15]) were 0.937 (inactive) and 0.906, respectively. In addition, the cell count came to 8390 in experiment [2] (setting [16]) and 8960 in experiment [2] (setting [17]). For the same compound, the z-score is -0.428 (inactive) in experiment [3] (setting [18]) and -0.415 in [3] (setting [19]).
On to `C=C(C)[C@@H]1C2C(=O)O[C@H]1[C@H]1OC(=O)[C@@]34OC3C[C@]2(O)[C@@]14C` (some centres not stated), for which the parasite load remaining in experiment [1] is 103% (inactive). In addition, in experiment [1], the viability was 99.2%. For the same compound, the fold change is 0.887 (inactive) in [2] (setting [14]) and 0.911 in experiment [2] (setting [15]). In addition, the cell count in [2] (setting [16]) was 8720; in [2] (setting [17]), 9830. In addition, the z-score in [3] (setting [18]) is 0.399 (inactive); in [3] (setting [19]), 0.218.
Regarding `CN1[C@@H]2CC[C@H]1CC(OC(=O)C1C=Nc3ccccc31)C2` (some centres not stated), the parasite load remaining in experiment [1] was 130% (inactive). Besides, in [1], the viability amounted to 98.7%. In addition, the fold change in [2] (setting [14]) is 0.853 (inactive) and 0.904 (inactive); in experiment [2] (setting [15]), 1.46 and 2.72. Besides, the cell count in [2] (setting [16]) was 8760 and 8980; in experiment [2] (setting [17]), 10300 and 9930. The z-score in [3] (setting [18]) was 2.22 (active) and 0.522 (inactive); in experiment [3] (setting [19]) it was -0.387 and 0.113.
`CCCCCC=CCC=CCC=CCC=CCCCC(=O)Nc1ccc(O)cc1`: the fold change was 0.829 (inactive) in [2] (setting [14]) and 1.13 in [2] (setting [15]). Also, the cell count in experiment [2] (setting [16]) was found to be 7710; in experiment [2] (setting [17]) it was 9290. Besides, in experiment [4], the z-score is -1.44 (inactive).
For the compound `CNc1ccc2oc(C[C@@H]3OC4(CC[C@@H]3C)O[C@H](C(C)C(=O)c3ccc[nH]3)[C@H](C)C[C@H]4C)nc2c1C(=O)O` (some centres not stated), the EC50 in experiment [6] was 1000 nM (active). For the same compound, the inhibition in experiment [7] is 86.4%. The same compound gave a score in experiment [8] of -0.79. In [9], the cytochrome c release ratio turned out to be 0.48. This compound also yielded an inhibition of aggregation in experiment [10] of 51.9%. The compound also had a normalised LDH release in experiment [11] of 1.68. For the same compound, the glutamate uptake change in experiment [12] was -78%. In experiment [13], this compound gave an aggregation suppression score of -0.166. In addition, the figures for the fold change in experiment [2] (stronger effect = lower value) and in experiment [2] (setting [15]) were 1.33 (inactive) and 0.886, respectively. In addition, the cell count in [2] (setting [16]) is 885; in experiment [2] (setting [17]), 666.
Take `C[C@H]1CN(C2CCC(C#N)(c3ccc(F)cc3)CC2)CC[C@@]1(C(=O)O)c1ccccc1` (some centres not stated): the parasite load remaining in experiment [1] is 36.7% (inactive). In addition, in experiment [1], the viability came out at 68%. Also, the fold change in experiment [2] (stronger effect = lower value) was 0.857 (inactive); in [2] (setting [15]) it was 1.09. The values for the cell count in experiment [2] (setting [16]) and in experiment [2] (setting [17]) were 9640 and 11200, respectively. Also, the z-score in experiment [3] (setting [18]) is 0.032 (inactive); in experiment [3] (setting [19]), 0.209; in experiment [4] it was 0.74 (inactive).

Values taken from PubChem BioAssay.
